Source: PubChem BioAssay
MEKK3 PB1 HTS – raises or lowers MEK5 binding to the human MEKK3 PB1 domain; Q99759; bead-based flow cytometry, Alexa488-MEK5 binding to MEKK3; actives lie on both sides; 0 = blocked by unlabeled MEK5, 100 = vehicle; binding response (% of control), % at 10 µM; 290,000 compounds, 1.4% hits; AID 1529;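 active = binding response more than 3 SD above or below the average of its plate-row segment, actives on both sides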;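 also: Alexa488 bead fluorescence after subtracting the streptavidin-only scavenger bead signal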
GRK2 aptamer HTS – inhibitors of human GRK2 displacing RNA aptamer; bead flow cytometry, FAM-aptamer displacement from GRK2; inhibition of aptamer binding, % at 10 µM; 330,000 compounds, 0.59% hits; AID 488847;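 active = inhibition of aptamer binding above 40%, roughly 3 SD of noise, on plates passing a quality check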;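 also: median bead fluorescence of bound FAM aptamer so fluorescent compounds give negative values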
B2AR ag – activates human beta-2 adrenergic receptor causing internalization | P07550 | Am2.2-beta2AR cells, FAP receptor internalization, flow cytometry | response, % (no concentration beside the values) | 340,000 compounds, 0.43% hits | AID 504454;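 active = response above a set limit, near 3 SD of response in nonfluorescent compounds, cut at about 42% in these data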
Target sequence (P07550 whole entry, looked up): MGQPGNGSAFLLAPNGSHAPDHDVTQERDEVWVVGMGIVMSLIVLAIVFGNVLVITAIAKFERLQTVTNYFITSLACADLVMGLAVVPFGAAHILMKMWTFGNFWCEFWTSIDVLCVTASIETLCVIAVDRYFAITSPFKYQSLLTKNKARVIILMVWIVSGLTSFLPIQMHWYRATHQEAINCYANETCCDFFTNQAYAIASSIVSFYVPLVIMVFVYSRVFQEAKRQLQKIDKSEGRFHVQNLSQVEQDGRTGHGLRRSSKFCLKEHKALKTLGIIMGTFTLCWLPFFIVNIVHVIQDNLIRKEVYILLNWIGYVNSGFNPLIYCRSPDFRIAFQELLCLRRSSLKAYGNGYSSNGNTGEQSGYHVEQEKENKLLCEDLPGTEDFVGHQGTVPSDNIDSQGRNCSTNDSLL
MEKK2 WT-MEK5 – raises or lowers MEK5 binding to wildtype human MEKK2 PB1 domain; bead flow cytometry, Alexa488-MEK5 binding to MEKK2 WT; actives lie on both sides; binding response (% of control), % at 10 µM; 290,000 compounds, 1.1% hits; Q9Y2U5; in the data active = binding response below about 67% or above about 130%
MEKK2 mut-MEK5 – signal of MEK5 binding to mutant human MEKK2 PB1 domain; bead flow cytometry, Alexa488-MEK5 binding to MEKK2 mutant; percent response, % at 10 µM; 290,000 compounds, 0.35% hits; AID 1530; in the data active = percent response above about 24%, passing the limit was not always enough
GRK2 inh confirm – human GRK2 inhibition confirmation, cherry pick 1. bead-bound GRK2, FAM-aptamer displacement, flow cytometry. AID 504451. shares compounds with GRK2 aptamer HTS. aptamer displacement, % at 10 µM. 2,000 compounds, 4% hits;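 active = aptamer displacement above 40%, near three times the noise of non-fluorescent compounds, on plates passing quality checks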;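 also: negative values mostly reflect intrinsic compound fluorescence rather than true enhancement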
FAM quench CP1 – aptamer fluorescence quenching in GRK2 counter-screen; fluorescence response (% of DMSO), % at 10 µM; Carboxyfluorescein RNA aptamer on beads, flow cytometry quenching; active compounds read low; 2,000 tested, under 10 active; shares compounds with GRK2 aptamer HTS;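 active = compounds that quench the bead-bound fluorescent RNA probe, cutting fluorescence to under half of the solvent control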;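 also: counterscreen run without GRK2 so only probe quenching by compound is measured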
GRK2 confirm 2 – confirmation of human GRK2 inhibitors binding RNA aptamer site; shares compounds with GRK2 aptamer HTS; bead-bound GRK2, FAM-aptamer displacement, flow cytometry; AID 504782; 360 tested, under 10 active; inhibition of aptamer binding, % at 10 µM;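 active = inhibition of aptamer binding above 40%, about triple the noise seen with nonglowing compounds, on plates passing quality control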;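 also: negative values mostly come from compounds that fluoresce themselves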
Aptamer quench3 – quenches fluorescent RNA aptamer, GRK2 hit artifact; shares compounds with GRK2 aptamer HTS; Streptavidin beads, FAM-RNA aptamer fluorescence quenching, flow cytometry; change in fluorescence (kMESF span), kMESF (test concentration not listed); 25 tested, under 10 active; AID 504819;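 active = compounds quenching the bead-bound labeled aptamer, with fluorescence dropping by more than 37 kMESF over the dose range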
FAM quench SP – quenches fluorescent RNA aptamer, GRK2 hit artifact; shares compounds with GRK2 aptamer HTS; carboxyfluorescein RNA aptamer beads, flow cytometry quenching; active compounds read low; fluorescence response vs DMSO, % at 10 µM; 360 tested, under 10 active; AID 588494;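 active = response vs DMSO under 50%, meaning signal dropped by over half, treated as fluorescence quencher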;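 also: labelled aptamer on streptavidin beads without GRK2 as a quench counter-screen; 100% = bead fluorescence of DMSO wells and lower means quenching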
FAM quench PS1 – aptamer fluorescence quenching in GRK2 powder counter-screen. AID 588496. Bead-bound FAM RNA aptamer fluorescence quenching, flow cytometry; active compounds read low. 35 tested, under 10 active. fluorescence ratio to DMSO, % at 11.1 µM. shares compounds with GRK2 aptamer HTS;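 active = compounds that dim the fluorescent label, raw bead signal shifting by over 33 units between lowest and highest dose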
Numbers without * were called inactive; x = not tested or not shown. Shown are actives, neighbours in structure and some others; about 2.9% of the full set was active somewhere.

SMILES	MEKK3 PB1 HTS	GRK2 aptamer HTS	B2AR ag	MEKK2 WT-MEK5	MEKK2 mut-MEK5	GRK2 inh confirm	FAM quench CP1	others
COc1ccc(NC(=S)N2CCCN(Cc3cc(C)ccc3C)C2)cc1	107	1	-2	106	9	x	x
COc1ccc(CC(=O)N[C@@H](CCSC)C(=O)N2CCC3(CC2)NCCc2[nH]cnc23)cc1	101	2	-1	107	9	x	x
COC(=O)CN1C(=O)C2(OCCCO2)c2cc(Br)ccc21	96	99*	20	98	-1	0	101
COC(=O)c1sc2ncn(N)c(=O)c2c1C	99	42*	x	95	4	1	97
O=c1c(O)cccc2cc(O)c(O)c(O)c12	85	100*	5	81	-19	30	91
COc1ccccc1S(=O)(=O)Cc1ccc(C(=O)NC(C)c2ccc3c(c2)OCCO3)o1 (configuration not stated)	101	2	-4	99	-2	1	99
Cc1ccc(C)c(N2N=C(C(=O)N(CC(C)C)c3c(N)n(Cc4ccccc4)c(=O)[nH]c3=O)CCC2=O)c1	102	1	3	104	2	0	104
O=C(CN1C(=O)NC(Cc2ccccc2)C1=O)Nc1ccccc1F (configuration not stated)	x	44*	-3	x	x	x	x	GRK2 confirm 2=26;FAM quench SP=100
Cc1cc([N+](=O)[O-])cnc1N1CCOCC1	103	88*	6	103	2	1	115
O=C(NC1CCCCC1)c1cc(C2CC2)nn1-c1ccccc1	x	89*	-11	x	x	1	97
O=C(/C=C/c1ccco1)NCc1ccco1	101	60*	7	103	-6	0	93
NNc1ccc2nnc(C(F)(F)C(F)(F)C(F)(F)F)n2n1	101	80*	-1	104	3	0	97
CCOC(=O)C1CCN(C(=O)c2cc(COc3ccc(OC)c4ccccc34)on2)CC1	99	0	2	101	-2	x	x
O=C(CN(Cc1ccc(F)cc1)C(=O)CCC(=O)Nc1ccccn1)NCc1ccc(F)cc1	100	0	9	101	3	x	x
COC(=O)c1c(NC(=O)c2ccco2)sc2c1CCC2	103	1	15	98	5	x	x
COCCCn1c(=O)c2ccccc2n(CC(=O)NC2CCCCC2)c1=O	101	0	-4	103	0	x	x
OC(COc1ccc(C2C=CCC2)cc1)CN1CCCCC1 (configuration not stated)	61	62*	6	115	0	-75	105
COc1ccc(C(=O)NCc2ccc3c(c2)cc(C)n3C)cc1	90	1	-10	91	8	x	x
COc1ccc(CNC(=O)C2CCCN(Cc3nc(-c4cccc(C)c4)oc3C)C2)cc1 (configuration not stated)	104	0	-5	115	5	0	95
CSC(=NC#N)N1CCN(C(c2ccccc2)c2ccccc2)CC1	102	1	2	99	-1	x	x
CCOCCCNC(=O)c1ccc(N2CCCC2)c(NS(=O)(=O)c2ccc(C)cc2)c1	88	96*	0	88	-9	1	94
CCOCCCNC(=O)C(NC(=O)c1ccc2c(c1)OCO2)c1ccc(OC)cc1 (configuration not stated)	104	0	-7	107	8	x	x
Cc1ccc(-n2c(-c3cccs3)nc3nc4ccccc4nc32)cc1	122	9	x	91	-1	x	x
CCc1ccc2nc3c(c(C(=O)O)c2c1)CCC3	77	13	3	76	-10	x	x	GRK2 confirm 2=13;FAM quench SP=101
Cc1cc(=O)oc2cc(OCC(=O)Nc3nccs3)ccc12	97	57*	-3	96	-5	0	102
SMILES	MEKK3 PB1 HTS	GRK2 aptamer HTS	B2AR ag	MEKK2 WT-MEK5	MEKK2 mut-MEK5	GRK2 inh confirm	FAM quench CP1	others
O=C(CCS(=O)(=O)c1ccc(Br)cc1)Nc1ccc(Br)cc1F	91	70*	-3	92	-3	x	x	GRK2 confirm 2=0;Aptamer quench3=-2.3;FAM quench SP=100;FAM quench PS1=98
CC(C)(C)OC(=O)C[C@H]1C/C=C\C[C@H](CC(=O)NCCO)C(=O)NCCOC1=O	x	15	8	x	x	x	x
Cc1ccn2c(CNCC3OCCc4ccccc43)c(C(=O)N3CCCCCC3)nc2c1 (configuration not stated)	103	0	-10	107	11	5	103
Cc1cc(Br)cc2c1N(C)C(=O)C2(c1ccc(O)cc1)c1ccc(O)cc1	x	2	1	x	x	x	x
CC1CC1C(=O)N1CCN(S(=O)(=O)c2cc(C(F)(F)F)cc(C(F)(F)F)c2)CC1 (configuration not stated)	x	0	-6	x	x	x	x
CCCCN1C(C(=O)Nc2ncccn2)=C(O)c2ccccc2S1(=O)=O	103	4	-1	104	5	-1	96
Cc1ccc(CNC(=O)Cn2c(=O)n(CC(=O)N3CCCCC3)c(=O)c3sccc32)cc1	101	0	2	103	-1	x	x
CNC(=S)NN=C(C)CCCC(C)=NNC(=S)NC	x	x	-5	x	x	x	x
Cc1ccc(C(CC(=O)O)NC(=O)c2ccc(S(=O)(=O)N3CC(C)OC(C)C3)cc2)cc1 (configuration not stated)	x	3	-1	x	x	x	x
CCN(CC)CCNC(=O)CNC(=O)c1nn(-c2ccc(OC)cc2OC)c(=O)c2ccccc12	101	0	-7	108	1	-4	103
CCOc1ccc(CN2CCN(Cc3cccc4nonc34)CC2CCO)cc1 (configuration not stated)	104	0	-64	117	19	x	x
CN1CC(=O)N(CC(=O)Nc2ccc(OCc3ccccc3)cc2)C1=O	x	0	-6	x	x	x	x
CN(Cc1ccccc1)C(=O)COC(=O)CCC(=O)c1ccc(F)cc1	x	31	0	x	x	-4	97
